Assay results published in ChEMBL document CHEMBL3433997, “St. Jude Leishmania screening dataset” (2016).

Target: Hexose transporter 1 (Plasmodium falciparum) (UniProt O97467)
Assay: ST_JUDE_LEISH: Cytotoxicity at 2uM final concentration against transgenic Leishmania Mexicana promastigotes LmPfHT that are glucose transport deficient and complemented with the Plasmodium falciparum hexose transporter. Activity is measured by DNA content using SYBR green in vitro
Assay type: functional

Going from CC(=O)Nc1nc(C(=O)Nc2cccc(-c3ccc(-c4nc5cccc(C)c5[nH]4)s3)c2)cs1 to CCOC(=O)c1ccc(NC(=O)Nc2cccc(-c3ccc(-c4nc5cccc(C)c5[nH]4)s3)c2)cc1, the inhibition falls from 11.9% to 0.81%.

Compared with Cc1cc(NC(=O)Nc2ccc3sccc3c2)c2ccccc2n1, Cc1cc(C(F)(F)F)cc(-n2ncc(-c3ccc(C(=O)NCCNCc4ccccc4)cc3)c2N)n1 is lower in inhibition: 2.66% for the first, 1.46% for the second.

First: COc1ccccc1C1CC(c2ccccc2)=NN1C(=O)c1ccccc1 (stereo not given)
Second: O=C(C(=O)c1ccc(Nc2ccnc3cc(-c4ccccn4)ccc23)cc1)c1ccccc1
The inhibition of the first is higher: -0.25% for the first, -0.47% for the second.

First: CC1CC(C)CN(S(=O)(=O)c2cc(C(=O)Nc3cccc([N+](=O)[O-])c3)ccc2Br)C1 (stereo not given)
Second: O=[N+]([O-])c1cccc(NC(=S)N2CCCN(Cc3ccc(Cl)cc3Cl)CC2)c1
The inhibition of the first is higher: 7.57% for the first, 3.32% for the second.

Compared with CCNc1cc(C(=O)N[C@@H](Cc2ccccc2)[C@H](O)CNC(CC)c2cccc(Cl)c2)cc(N2CCCCS2(=O)=O)c1 (stereo not given in full), O=C(Nc1cccc(C(F)(F)F)c1)c1cccc(S(=O)(=O)NCC2CCCN(Cc3ccccc3)C2)c1 (stereo not given) is higher in inhibition: 1.05% for the first, 1.75% for the second.

Compared with CCN(CC)C(=O)c1cccc(C=Cc2ccc(-c3c(C)[nH]c(C)c(Cl)c3=O)cc2)c1, Cc1[nH]c(C)c(-c2ccc(-c3cccc(Cl)c3)nc2)c(=O)c1Br is lower in inhibition: 2.83% for the first, 1.07% for the second.

First: CC(C)=CCc1c(-c2ccc(O)cc2O)oc2c3c(cc(O)c2c1=O)OC(C)(C)C=C3
Second: COc1ccc(-c2nc(NC(=O)Cc3ccc4c(c3)OCCO4)sc2C)cc1
The inhibition of the first is higher: 4.6% for the first, 4.52% for the second.

Compared with Clc1ccc(CNCCCCCCNCc2ccc(Cl)cc2)cc1, O=C(/C=C/c1ccc(Cl)cc1)NCCCCCN1CCCC(C(=O)Nc2cccc(Cl)c2)C1 (stereo not given) is higher in inhibition: 1.71% for the first, 2.1% for the second.

First: CCC(C)NC(=O)Cn1c2ncccc2c(=O)n1-c1ccc(C)cc1 (stereo not given)
Second: CCCC(C)N(Cc1ccc(C(C)(C)C)cc1)C(=O)c1cccc(OC)c1 (stereo not given)
The inhibition of the first is higher: 4.88% for the first, -0.47% for the second.

Compared with CCOc1cc2ncnc(Nc3ccc(OCc4c(Cl)cccc4Cl)c(OC)c3)c2cc1OCC, COc1ccc(CN(C)CCCc2ccc(NC(=O)c3cc4ccccc4[nH]3)cc2)cc1OC is lower in inhibition: 4.16% for the first, 1.65% for the second.

Going from CCCC1(C)CSc2ccccc2C(c2ccccc2)N1 (stereo not given) to O=C1C2C3SC(c4c3ccc3ccccc43)C2C(=O)N1c1ccccc1 (stereo not given), the inhibition falls from 6.11% to 0.31%.

First: COc1ccc(NS(=O)(=O)c2ccc(C(=O)Nc3ccc(C(F)(F)F)cc3)cc2)cc1N1CCN(CC2CC2)CC1
Second: CN1CCC(C(=O)Nc2ccc(-c3cccc(-c4nc5cc(C(F)(F)F)ccc5[nH]4)c3)cc2)CC1
The inhibition of the first is lower: 0.6% for the first, 2.62% for the second.

Compared with O=C(CCCCCNC(=O)c1ccc(O)c(-c2ccc(Cl)c(Cl)c2)c1)NCc1cccc2ccccc12, CNC(=O)Cc1ccc(C(=O)Nc2cccc(-c3cccc(-c4nc5cc(C(F)(F)F)ccc5[nH]4)c3)c2)cc1 is lower in inhibition: 2.12% for the first, 0.81% for the second.

Going from COCCNC(=O)C1CCN(C(c2ccc(Cl)cc2)c2ccc(Cl)cc2)CC1 to O=C(Nc1ccc(-c2ccccc2)s1)N[C@H]1CCN(Cc2ccc(OCCCN3CCCCC3)cc2)C1, the inhibition falls from 6.03% to 1.34%.

Going from CC(C)[C@H]1CC[C@H](C)C[C@@H]1OC(=O)N[C@@H](Cc1ccc(O)cc1)C(=O)NC1CCN(Cc2ccc(OCCCN(C)C)cc2)C1 (stereo not given in full) to O=C(CC1CCCC1)N(Cc1ccc(-c2ccc(CNC3Cc4ccccc4C3)cc2)cc1)CC1CCCCN1 (stereo not given), the inhibition rises from 3.96% to 4.62%.

Compared with Cc1c(S(=O)(=O)Nc2ccc3nccc(N4CCN[C@H](C)C4)c3c2)sc2ccc(Cl)cc12, COc1cc2c(cc1N1CC(C)NC(C)C1)N(C(=O)c1ccc(-c3ccc(-c4ncc[nH]4)cc3C)cc1)CC2 (stereo not given) is higher in inhibition: 0.48% for the first, 1.1% for the second.

Compared with Cc1nc(-c2nc(NCCc3cnccn3)ncc2-c2ccsc2)sc1C, CCC(Nc1noc(-c2c(-c3ccccc3)noc2C)n1)c1ccccc1 (stereo not given) is higher in inhibition: 0.59% for the first, 2.18% for the second.

Going from COc1cc(N)cc2sc(N)nc12 to CCCc1cc(Cc2cnc(N)nc2N)cc2c1OC(C)C2C (stereo not given), the inhibition rises from 0.54% to 8.61%.

First: c1ccc(-c2ccc(CNCc3ccc(-c4cccc(-c5nc6ccccc6[nH]5)c4)cc3)s2)nc1
Second: Oc1ccc(-c2cc(COc3ccccc3C(F)(F)F)c(C3=CCNCC3)cc2COc2ccccc2C(F)(F)F)cc1
The inhibition of the first is higher: 2.78% for the first, 2.67% for the second.

First: COc1c(C)cc(I)cc1CNCCCNc1cc(=O)c2ccccc2[nH]1
Second: COc1ccc2c(NN=Cc3ccccn3)ccnc2c1
The inhibition of the first is lower: -0.66% for the first, 11.8% for the second.

Target: Glucose transporter (Leishmania mexicana) (UniProt O61059)
Assay: ST_JUDE_LEISH: Cytotoxicity at 2uM final concentration against transgenic Leishmania Mexicana promastigotes LmGT2 that are glucose transport deficient and complemented with the L. Mexicana glucose transporter 2. Activity is measured by DNA content using SYBR green in vitro
Assay type: functional

Compared with CC(=O)Nc1nc(C(=O)Nc2cccc(-c3ccc(-c4nc5cccc(C)c5[nH]4)s3)c2)cs1, CCOC(=O)c1ccc(NC(=O)Nc2cccc(-c3ccc(-c4nc5cccc(C)c5[nH]4)s3)c2)cc1 is lower in inhibition: 8.32% for the first, 2.18% for the second.

Compared with Cc1cc(NC(=O)Nc2ccc3sccc3c2)c2ccccc2n1, Cc1cc(C(F)(F)F)cc(-n2ncc(-c3ccc(C(=O)NCCNCc4ccccc4)cc3)c2N)n1 is lower in inhibition: 0.53% for the first, -0.24% for the second.

Compared with COc1ccccc1C1CC(c2ccccc2)=NN1C(=O)c1ccccc1 (stereo not given), O=C(C(=O)c1ccc(Nc2ccnc3cc(-c4ccccn4)ccc23)cc1)c1ccccc1 is lower in inhibition: -0.28% for the first, -2.63% for the second.

Going from CC1CC(C)CN(S(=O)(=O)c2cc(C(=O)Nc3cccc([N+](=O)[O-])c3)ccc2Br)C1 (stereo not given) to O=[N+]([O-])c1cccc(NC(=S)N2CCCN(Cc3ccc(Cl)cc3Cl)CC2)c1, the inhibition falls from 5.14% to 3.01%.

Going from CCNc1cc(C(=O)N[C@@H](Cc2ccccc2)[C@H](O)CNC(CC)c2cccc(Cl)c2)cc(N2CCCCS2(=O)=O)c1 (stereo not given in full) to O=C(Nc1cccc(C(F)(F)F)c1)c1cccc(S(=O)(=O)NCC2CCCN(Cc3ccccc3)C2)c1 (stereo not given), the inhibition rises from -0.27% to 1.71%.

First: CCN(CC)C(=O)c1cccc(C=Cc2ccc(-c3c(C)[nH]c(C)c(Cl)c3=O)cc2)c1
Second: Cc1[nH]c(C)c(-c2ccc(-c3cccc(Cl)c3)nc2)c(=O)c1Br
The inhibition of the first is higher: 1.56% for the first, 0.63% for the second.

Going from CC(C)=CCc1c(-c2ccc(O)cc2O)oc2c3c(cc(O)c2c1=O)OC(C)(C)C=C3 to COc1ccc(-c2nc(NC(=O)Cc3ccc4c(c3)OCCO4)sc2C)cc1, the inhibition falls from 6.57% to 5.29%.

Going from Clc1ccc(CNCCCCCCNCc2ccc(Cl)cc2)cc1 to O=C(/C=C/c1ccc(Cl)cc1)NCCCCCN1CCCC(C(=O)Nc2cccc(Cl)c2)C1 (stereo not given), the inhibition rises from -1.04% to 3.91%.

First: CCC(C)NC(=O)Cn1c2ncccc2c(=O)n1-c1ccc(C)cc1 (stereo not given)
Second: CCCC(C)N(Cc1ccc(C(C)(C)C)cc1)C(=O)c1cccc(OC)c1 (stereo not given)
The inhibition of the first is higher: 0.04% for the first, -2.72% for the second.

First: CCOc1cc2ncnc(Nc3ccc(OCc4c(Cl)cccc4Cl)c(OC)c3)c2cc1OCC
Second: COc1ccc(CN(C)CCCc2ccc(NC(=O)c3cc4ccccc4[nH]3)cc2)cc1OC
The inhibition of the first is higher: 3.54% for the first, 0.23% for the second.

Compared with CCCC1(C)CSc2ccccc2C(c2ccccc2)N1 (stereo not given), O=C1C2C3SC(c4c3ccc3ccccc43)C2C(=O)N1c1ccccc1 (stereo not given) is lower in inhibition: 7.67% for the first, -1.01% for the second.

Going from COc1ccc(NS(=O)(=O)c2ccc(C(=O)Nc3ccc(C(F)(F)F)cc3)cc2)cc1N1CCN(CC2CC2)CC1 to CN1CCC(C(=O)Nc2ccc(-c3cccc(-c4nc5cc(C(F)(F)F)ccc5[nH]4)c3)cc2)CC1, the inhibition rises from -7.4% to 2.31%.

Going from O=C(CCCCCNC(=O)c1ccc(O)c(-c2ccc(Cl)c(Cl)c2)c1)NCc1cccc2ccccc12 to CNC(=O)Cc1ccc(C(=O)Nc2cccc(-c3cccc(-c4nc5cc(C(F)(F)F)ccc5[nH]4)c3)c2)cc1, the inhibition falls from 3.98% to -0.97%.

First: COCCNC(=O)C1CCN(C(c2ccc(Cl)cc2)c2ccc(Cl)cc2)CC1
Second: O=C(Nc1ccc(-c2ccccc2)s1)N[C@H]1CCN(Cc2ccc(OCCCN3CCCCC3)cc2)C1
The inhibition of the first is higher: 9.02% for the first, 2.81% for the second.

Going from CC(C)[C@H]1CC[C@H](C)C[C@@H]1OC(=O)N[C@@H](Cc1ccc(O)cc1)C(=O)NC1CCN(Cc2ccc(OCCCN(C)C)cc2)C1 (stereo not given in full) to O=C(CC1CCCC1)N(Cc1ccc(-c2ccc(CNC3Cc4ccccc4C3)cc2)cc1)CC1CCCCN1 (stereo not given), the inhibition falls from 3.06% to 2.06%.

Compared with Cc1c(S(=O)(=O)Nc2ccc3nccc(N4CCN[C@H](C)C4)c3c2)sc2ccc(Cl)cc12, COc1cc2c(cc1N1CC(C)NC(C)C1)N(C(=O)c1ccc(-c3ccc(-c4ncc[nH]4)cc3C)cc1)CC2 (stereo not given) is higher in inhibition: -2.96% for the first, 3.39% for the second.

First: Cc1nc(-c2nc(NCCc3cnccn3)ncc2-c2ccsc2)sc1C
Second: CCC(Nc1noc(-c2c(-c3ccccc3)noc2C)n1)c1ccccc1 (stereo not given)
The inhibition of the first is lower: -2.39% for the first, 1.54% for the second.

Compared with COc1cc(N)cc2sc(N)nc12, CCCc1cc(Cc2cnc(N)nc2N)cc2c1OC(C)C2C (stereo not given) is higher in inhibition: 0.08% for the first, 5.24% for the second.

First: c1ccc(-c2ccc(CNCc3ccc(-c4cccc(-c5nc6ccccc6[nH]5)c4)cc3)s2)nc1
Second: Oc1ccc(-c2cc(COc3ccccc3C(F)(F)F)c(C3=CCNCC3)cc2COc2ccccc2C(F)(F)F)cc1
The inhibition of the first is higher: 0.61% for the first, -0.12% for the second.

Going from COc1c(C)cc(I)cc1CNCCCNc1cc(=O)c2ccccc2[nH]1 to COc1ccc2c(NN=Cc3ccccn3)ccnc2c1, the inhibition rises from -0.84% to 11.3%.
